The entries come from a sample that favours hits as a whole.
FBPA Giardia inh – Giardia lamblia aldolase inhibition; Potency, µM (series often up to 59.6 µM), hits mostly inhibitors; 290,000 compounds, 0.71% hits; purified Giardia FBPA; also: nearly all actives have a fitted effect of over 55% in size
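Giardia FBPA (40 nM reagent) was preincubated 10 min at RT with compound (up to 57.5 uM final), then substrate plus GAPDH/TPI/NAD/arsenate coupling system with diaphorase/resazurin was added; resorufin fluorescence (525/598 nm) was read after 20 min.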
Shiga toxin inh – inhibitors of Shiga toxin in Vero cells. Vero cells, Shiga toxin protein synthesis inhibition reporter. 290,000 compounds, 9.2% hits. inhibition, % at 38.7 µM. AID 2315; in the data active = inhibition mostly above about 28%, no sharp cut-off; inactive = mostly below about 43%
LmPK inhibitor – blocks Leishmania mexicana pyruvate kinase activity; Potency, µM (top dose mostly 57.5 µM), actives largely listed as inhibitors; 290,000 compounds, 0.37% hits; purified LmPK, Kinase-Glo ATP luminescence, 1 h; AID 1721; Q27686
Target sequence (Q27686 whole entry, looked up): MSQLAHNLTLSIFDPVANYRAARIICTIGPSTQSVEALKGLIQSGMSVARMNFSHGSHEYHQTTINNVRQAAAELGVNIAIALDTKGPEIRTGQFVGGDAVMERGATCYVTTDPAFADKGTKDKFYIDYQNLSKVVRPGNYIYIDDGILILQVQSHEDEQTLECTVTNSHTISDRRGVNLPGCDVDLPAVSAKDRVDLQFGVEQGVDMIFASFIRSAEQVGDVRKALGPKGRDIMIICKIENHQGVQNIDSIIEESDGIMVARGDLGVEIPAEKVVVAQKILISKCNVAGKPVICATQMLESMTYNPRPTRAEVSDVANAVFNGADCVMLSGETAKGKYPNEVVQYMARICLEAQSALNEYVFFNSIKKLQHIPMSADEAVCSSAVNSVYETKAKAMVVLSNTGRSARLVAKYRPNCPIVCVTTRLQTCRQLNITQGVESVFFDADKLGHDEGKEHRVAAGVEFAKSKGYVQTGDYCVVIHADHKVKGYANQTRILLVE
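Kinase-Glo luminescence read after 1 h RT reaction of 0.1 nM LmPK with 0.5 mM PEP and 0.1 mM ADP. Activity scaled between uninhibited and enzyme-free controls.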
Cycloheximide cs – affects cycloheximide protein synthesis inhibition readout, counter-screen. cell reporter, cycloheximide protein synthesis inhibition counterscreen. max response, %. 300,000 compounds, 12% hits. AID 2314; in the data active = max response mostly above about 13%, no sharp cut-off; inactive = mostly below about 14%; also: read at 38.3 µM for the half of the compounds with a filed dose
TbPYK inhibitor – inhibitors of Trypanosoma brucei pyruvate kinase; TbPYK enzyme, Kinase-Glo Plus ATP luminescence, 45 min; Potency, µM (series often up to 76.8 µM), usual class: inhibitors; 410,000 compounds, 0.12% hits; also: nearly all actives have a fitted effect of over 50% in size
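Quantitative HTS: titrated library compounds versus trypanosomal pyruvate kinase in TEA buffer (pH 7.2) containing KCl, MgCl2, BSA and Tween-20. Reactions were initiated with ADP, 130 uM final. Kinase-Glo Plus luminescence was read after 45 min at RT.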
Sm TGR inh – S. mansoni TGR enzyme inhibition | Q962Y6 | purified TGR, DTNB reduction, TNB absorbance 405 nm | 360,000 compounds, 3% hits | Potency, µM (top dose mostly 114 µM), usual class: inhibitors; also: nearly all actives have a fitted effect of over 60% in size
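First, TGR (20 nM dispensed) and NADPH were mixed with compound. Second, a 15 min room-temperature incubation followed. Third, further NADPH and then DTNB were added to start the reaction. Finally, TNB absorbance was monitored kinetically.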
Hits are given with their value; n = inactive; u = inconclusive; x = no result given; [ ] = dose if it differs, or a comment. Unless noted, calls follow the shape of the dose curve; as a rule, active = well fitted curve in the direction sought with a large enough effect; inconclusive = small, poorly fitted or top-dose-only effect, or another doubt; inactive = no such curve, though single readings can be large; an effect the other way counts as inactive or inconclusive.

SMILES	FBPA Giardia inh	Shiga toxin inh	LmPK inhibitor	Cycloheximide cs	TbPYK inhibitor	Sm TGR inh
COc1ccccc1C(=O)NC(=O)COC(=O)c1cccc(NC(C)=O)c1	x	n	n	28	n	n
COc1cc(/C=N/Nc2ccc(C(F)(F)F)cn2)ccc1O	n	127	n	31	n	n
CN1CCC(C2(O)c3ccccc3CCc3ccccc32)CC1	n	58	n	34	n	n
O=C1Cc2cc(S(=O)(=O)N3CCN(c4ccc(O)cc4)CC3)ccc2N1	x	x	x	x	n	x
CSc1cccc(NC(=O)/C=C/c2ccc(Cl)cc2)c1	n	51.1	n	39.9	n	n
O=C(N/N=C/c1ccc[nH]1)c1sc2ccccc2c1Cl	n	146	n	47	n	n
Cc1ccc(Cl)cc1N1C(=O)N(Cc2ccc(C#N)cc2)c2ccccc2S1(=O)=O	x	x	x	x	n	n
COCCn1nnnc1C(c1cccs1)N1CCN2CCCC2C1 (stereo not drawn)	n	54.5	n	13.6	n	n
CCCN1CCC(=O)N(CCOc2ccccc2)CC1	n	n	n	n	n	n
CCCCCCCCCCCCCCCCCCOC[C@H](COP(=O)([O-])OCC[N+](C)(C)C)OC(C)=O	n	x	x	x	x	x
COC(=O)CNC(=O)CSc1ccccn1	n	n	n	n	n	n
CC(O)CNC(=O)C(=O)Nc1c2c(nn1-c1ccc(Cl)cc1)CSC2 (stereo not drawn)	x	x	x	x	n	n
COC(=O)c1sccc1N/N=C/c1cccc(Oc2ccccc2)c1	n	38	n	40	n	n
O=C(NCCc1ccc(Cl)cc1)c1nnc(Cc2ccc(Cl)cc2Cl)o1	x	x	x	x	n	n
COc1ccc(C2OCC3(COC(C)=O)C(C)C=C(C)C2C3C)cc1 (stereo not drawn)	n	x	x	x	x	x
COc1cccc(C2C(=O)c3ccccc3C2=O)c1	n	n	n	n	n	n
CC(C)(C)c1nnc(N/N=C/c2ccccc2)n(N)c1=O	n	n	n	11.0	n	n
COc1cccc(C(=O)NNC(=O)c2ccc3ccccc3c2)c1	x	x	x	x	n	x
CC(=O)c1ccc(NC(=O)c2cc(Cl)sc2Cl)cc1	n	32	n	40	n	n
COC(=O)c1ccc(NC(=O)C(OC)c2ccccc2)cc1 (stereo not drawn)	n	n	n	17	n	x
CC(O)(c1ccccc1)c1nc(-c2cccc(C(F)(F)F)c2)cs1 (stereo not drawn)	x	x	x	x	n	x
CCc1ccc(C(=O)NNc2ccc(C)c(Cl)c2)cc1	n	n	n	9.9	n	u
O=c1cc(-c2cccc(O)c2)oc2cc(O)ccc12	n	x	x	x	x	x
COc1ccccc1NC(=O)c1oc2ccccc2c1NC(=O)c1cccc(OC)c1OC	x	x	x	x	n	n
COCn1c(-c2ccccc2)nc2ccccc21	n	n	n	n	n	n
SMILES	FBPA Giardia inh	Shiga toxin inh	LmPK inhibitor	Cycloheximide cs	TbPYK inhibitor	Sm TGR inh
COc1cccc(C2Nc3c(F)cc(Br)cc3C3C=CCC32)c1OC (stereo not drawn)	n	n	n	n	n	n
CCOc1ccc(C(=O)C(c2ccccc2)N2CCOCC2)cc1 (stereo not drawn)	n	n	n	n	n	n
Cc1ccc(C(=O)C(C)OC(=O)c2ccccc2[N+](=O)[O-])cc1 (stereo not drawn)	n	71	n	50	n	n
Cc1ccc(NC(=O)C2CCCN(c3ncccn3)C2)cc1F (stereo not drawn)	n	n	n	23.5	n	n
O=C(Cc1ccc(NC(=O)N2CCCCc3ccccc32)cc1)Nc1ccccc1Br	x	x	x	x	n	n
C[C@H](NC(=O)OC(C)(C)C)C(=O)N/N=C/c1cccc2nccnc12	n	n	n	n	n	n
CCc1nc(SC)ncc1C(=O)NCc1cccc(Br)c1	x	x	x	x	n	n
c1coc(-c2nc(-c3ccncc3)no2)c1	n	71	22µM	49	n	n
COc1ccc(C(=O)NNc2ncnc3c2cnn3-c2ccccc2)cc1	x	x	x	x	n	n
C/C=C/c1ccc(OCC(=O)OCc2csc(Nc3ccc(C)cc3)n2)c(OC)c1	n	91	n	44	n	n
O=C(NNC(=O)c1ccccc1O)c1ccc(Cl)cc1	n	48	n	33	n	n
O=C(COc1cccc(Cl)c1)N1CCC(c2nc3ccccc3s2)CC1	x	x	x	x	n	n
Cc1ccc(C(=O)COC(=O)c2cc(=O)[nH]c3ccccc23)cc1C	n	150.2	n	24.1	n	n
Cc1ccc(/C(O)=C2/C(=O)C(=O)N(CCN3CCOCC3)C2c2cccnc2)cc1 (stereo not drawn)	n	n	n	n	n	n
O=C(Cn1ncc(Cl)c(Cl)c1=O)c1ccc2c(c1)OCCO2	x	x	x	x	n	x
COc1cc2c(cc1NC(=O)CSc1ccccc1)oc1ccccc12	n	n	n	29.0	n	n
Cc1ccc(OCC(=O)N2CCc3ccccc3C2)cc1	n	n	n	n	n	n
CCOCC(=O)Nc1ccc2c(c1)OCCO2	n	68	n	42	n	n
COc1ccc(N2CCN(C(=S)NCCc3ccccc3)CC2)cc1	x	x	x	x	n	x
CCN(CC)S(=O)(=O)c1cccc(NC2=NCC(C)S2)c1 (stereo not drawn)	n	n	n	n	n	n
Cc1ccc(/C=N/NC(=O)c2c[nH]c3ccccc23)o1	n	72	n	20	n	n
O=C(CSc1nc2ccccc2s1)Nc1ccc2c(c1)oc1ccccc12	n	n	n	n	n	n
Cc1ccnc(NC(=O)c2ccc(Br)s2)c1	n	90	u	70	n	n
Cn1c(=O)n(Cc2ccccc2Cl)c(=O)c2c1[nH]c(=S)n2C	n	n	n	n	7.9µM	n
COc1ccc(S(=O)(=O)NCCSCc2ccco2)cc1OC	n	n	n	n	n	11µM
SMILES	FBPA Giardia inh	Shiga toxin inh	LmPK inhibitor	Cycloheximide cs	TbPYK inhibitor	Sm TGR inh
CCOc1ccc(-n2c(CCC(=O)O)ccc2-c2ccc(Br)cc2)cc1	x	x	x	x	n	u
COc1ccc(C(=O)COc2ccccc2C(N)=O)cc1	n	n	n	n	n	n
CCN1C(C(=O)c2ccccc2)=C(OC(=O)COc2ccc(OC)cc2)c2ccccc2S1(=O)=O	x	x	x	x	n	11.2µM
CCCCC(O)(CCN1CCOCC1)c1ccc(Cl)cc1 (stereo not drawn)	n	n	n	n	n	35µM
CCOc1cc2sc(N3CCC(C(=O)Nc4ccccc4Cl)CC3)nc2cc1Br	x	x	x	x	n	n
COc1ccc(CNC(=O)CSCc2ccccc2Cl)cc1	n	65.9	n	62.3	n	n
Cc1ccc(C(=O)NCCC(=O)N2CCOCC2)cc1	x	85	n	50	n	n
Cc1ccsc1/C=N/n1c(-c2ccccc2)n[nH]c1=S	n	n	n	n	n	n
Cn1c(C(=O)NCc2ccccn2)cc2c(=O)n3ccccc3nc21	n	58.4	n	28.7	n	n
CCCCOc1ccc(C2C(=O)N(C3CCCCC3)CC(=O)N2C2CCCCC2)cc1 (stereo not drawn)	x	x	x	x	n	n

Compound activity deposited in PubChem BioAssay by National Center for Advancing Translational Sciences (NCATS).
